# Screens from PubChem.
# sEH inhibitor – soluble epoxide hydrolase (human) inhibition; hit rate 0.34% among 91,000; recombinant human sEH enzymatic activity assay; P34913; inhibition, % at 2 µM; AID 707; in the data active = inhibition above about 80%
# PTPN22 act – activators of human LYP (PTPN22) phosphatase. hit rate 0.11% among 96,000. recombinant LYP, DiFMUP fluorescence; 0 = plate median, 100 = signal doubled. activation, % at 2 µM. AID 697;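 active = activation at 2 µM above a set limit, the mean plus 5 SD, cut at about 37% in these data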
# sEH act – soluble epoxide hydrolase (human) activation. P34913. purified human sEH enzymatic activity, activator screen. activation, % at 2 µM. hit rate 0.04% among 91,000; in the data active = activation above about 37%
# PLAP act – activates human placental alkaline phosphatase; purified PLAP enzyme, luminescent substrate read-out; stronger effect = higher value; AID 696; activation fold at 20 µM; hit rate 1.2% among 96,000; in the data active = activation fold above about 2
# Target sequence (P05187 whole entry, looked up): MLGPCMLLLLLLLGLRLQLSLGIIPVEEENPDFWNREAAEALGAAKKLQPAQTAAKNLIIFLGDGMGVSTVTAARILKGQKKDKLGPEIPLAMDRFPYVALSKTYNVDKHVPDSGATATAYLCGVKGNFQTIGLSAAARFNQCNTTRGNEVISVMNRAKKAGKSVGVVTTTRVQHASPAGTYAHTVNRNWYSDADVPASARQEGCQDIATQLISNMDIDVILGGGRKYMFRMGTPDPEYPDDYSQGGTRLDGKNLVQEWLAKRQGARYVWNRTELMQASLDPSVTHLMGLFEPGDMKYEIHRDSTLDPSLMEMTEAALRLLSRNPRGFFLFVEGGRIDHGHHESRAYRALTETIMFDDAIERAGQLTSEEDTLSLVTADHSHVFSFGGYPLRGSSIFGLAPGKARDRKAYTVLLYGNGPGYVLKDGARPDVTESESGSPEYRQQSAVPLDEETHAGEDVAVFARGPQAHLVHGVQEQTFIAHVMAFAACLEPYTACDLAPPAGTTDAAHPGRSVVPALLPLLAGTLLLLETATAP
# EphB4 ephrin blk – blocks human EphB4 binding to ephrin-B2 | AID 720 | P54760 | inhibition, % at 7 µM | hit rate 0.15% among 97,000 | EphB4 LBD / TNYL-RAW-Alexa532 peptide, fluorescence polarization;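 active = inhibition above the screen-wide mean inhibition plus 3 SD, cut at about 15% in these data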;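 also: 0% = DMSO wells and 100% = excess unlabeled TNYL-RAW peptide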
# LYP inh 2 – blocks human PTPN22 phosphatase activity; recombinant LYP catalytic domain, DiFMUP fluorescence; inhibition, % at 2 µM; hit rate 0.21% among 96,000;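 active = inhibition at 2 µM at or above a set limit, the screen mean plus 3 SD, cut at about 24% in these data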;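 also: 0% = DMSO with enzyme and 100% = enzyme fully blocked by orthovanadate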
# * hit, by the source's call; · = no result shown. The list is not random: actives were taken first. Their share in the collection is about 1.6%.
SMILES,sEH inhibitor,PTPN22 act,sEH act,PLAP act,EphB4 ephrin blk,LYP inh 2
CC(C)Nc1nc(Cl)nc(NNC(=O)C(C)Oc2ccccc2)n1 (stereo unspecified),-3.6,12.8,3.5,2.2*,-0.6,-6.9
CS(=O)(=O)N1CCC(C(=O)Nc2ccc(Cl)c(C(F)(F)F)c2)CC1,43.1,2.2,-41.0,0.9,-6.5,-2.0
CC1=NN(c2cccc(C(=O)O)c2)C(=O)/C1=C\C=C\c1ccco1,-18.9,-7.2,18.9,·,1.0,6.8
CC1CCCC(N2CCN(C(=O)c3cccc(F)c3)CC2)C1 (stereo unspecified),9.6,2.0,-9.5,1.8,-2.2,-0.1
CC(C)COc1ccc(CSCCNC(=S)Nc2ccccc2)cc1,8.0,10.3,-5.1,1,-6.4,-7.5
CCOc1ccc2nc(NC(=O)C(CCSC)NS(=O)(=O)c3cccs3)sc2c1 (stereo unspecified),-3.3,1.8,3.6,2.4*,-2.5,0.3
c1ccc2c(N3CCCCC3)nc(N3CCCCC3)nc2c1,-6.1,6.6,9.6,1.2,-2.9,-9.6
COc1ccc(C)cc1Nc1cc(C)nc2nc(C)nn12,·,·,·,1.6,·,·
Cc1ccc(NC(=O)NCCCc2ccccc2)cc1,83.4*,-2.1,-83.1,1,-2.9,4.1
CCCCCCCCNC(=O)CCNC(=O)c1ccc(C(C)(C)C)cc1,44.6,-6.7,-44.5,2*,1.9,7.0
O=c1cc2c(nn1Cc1ccc(Cl)cc1)-c1ccccc1CC2,2.0,7.1,-1.8,2*,-5.9,-6.7
CCC(=O)Nc1cc(-c2nn(C)c(=O)c3ccccc23)ccc1N1CCOCC1,-5.1,-17.1,5.9,2*,1.3,18.8
CCOC(=O)c1sc(NC(=O)/C=C/c2cnn(C)c2C)c(C(=O)OC(C)C)c1C,-24.6,1.9,28.1,1.4,-2.2,1.7
O=C(Nc1cccc(Br)c1)c1ccc(Cl)c(S(=O)(=O)N2CCOCC2)c1,95.0*,0.9,-94.7,·,2.3,-1.3
Cc1ccc(-n2c(C)cc(/C=N/NC(=O)CN(c3ccc(C)cc3C)S(C)(=O)=O)c2C)cc1,6.7,6.9,-4.9,1.5,5.5,-3.9
O=C(CN1C(=O)C2C3C=CC(C3)C2C1=O)Nc1nc2ccccc2[nH]1 (stereo unspecified),-2.0,9.7,1.0,1.8,-2.7,-7.1
O=C(CN1C(=O)c2ccccc2C1=O)OCN1C(=O)c2ccccc2C1=O,2.1,-7.1,-0.6,·,4.5,10.2
CC1CCc2c(sc(NC(=O)c3ccc(Cn4cc([N+](=O)[O-])cn4)o3)c2C#N)C1 (stereo unspecified),9.8,-22.2,-10.8,1.1,4.5,25.4*
C=CCN1C(=O)C(CC(=O)Nc2ccccc2)SC1=Nc1ccc(S(N)(=O)=O)cc1 (stereo unspecified),-3.5,-4.2,0.5,0.9,7.2,2.2
COc1ccc(C(=O)NC(=S)Nc2cccc(Cl)c2N2CCOCC2)cc1[N+](=O)[O-],-5.9,3.7,7.8,1,-4.0,-1.5
Cc1cc(C)n(-c2nc(NCCC(C)C)c3c4c(sc3n2)COC(C)(C)C4)n1,-13.1,-15.1,15.4,2.9*,4.1,16.4
CCc1nnc(NC(=O)c2ccc(S(=O)(=O)N3CCCc4ccccc43)cc2)o1,2.0,1.9,-2.4,2.1*,2.7,1.4
Cc1ccc(NC(=S)NNC(=O)CCn2cc(C)cn2)cc1,1.5,-0.3,-1.6,2.4*,1.0,5.5
Cc1nnc(NC(=O)CSc2nccn2C)s1,0.5,-0.3,2.0,·,70.7*,1.8
COc1ccccc1-c1c(C(F)(F)F)oc2cc(OC(=O)c3cccc([N+](=O)[O-])c3C)ccc2c1=O,-12.4,3.1,13.1,1.1,1.5,-0.2
SMILES,sEH inhibitor,PTPN22 act,sEH act,PLAP act,EphB4 ephrin blk,LYP inh 2
O=C(CN1C(=O)C2C3C=CC(C3)C2C1=O)Nc1nc(SCc2ccc(Cl)cc2)n[nH]1 (stereo unspecified),-14.7,3.8,12.9,2.3*,-5.1,-4.3
O=C(CN(C(=O)Cn1nnc(-c2cccs2)n1)c1ccc2c(c1)OCCO2)NCc1ccccc1,3.5,27.8,0.1,2.1*,5.7,-24.2
COc1ccc(OC)c(NC(=O)CC2C(=O)NCCN2C(=O)Nc2cccc(Cl)c2)c1 (stereo unspecified),2.5,5.4,-1.8,2*,-0.6,-3.3
CCCCCCCCCC(=O)N/N=C(\C)c1cccnc1,49.4,-7.7,-48.2,·,-4.3,8.2
CC(C)CN(C(=O)CSc1nncs1)c1c(N)n(CC(C)C)c(=O)[nH]c1=O,6.5,-3.6,-8.3,1,1.0,3.1
CCN(CC)S(=O)(=O)c1ccc(NC(=O)CCC2CCCCC2)cc1,-8.5,9.0,11.4,2.9*,1.0,-10.8
O=C(Nc1cccc(S(=O)(=O)C(F)F)c1)c1ccc(Cl)c(S(=O)(=O)N2CCOCC2)c1,·,·,·,0.9,·,·
CC(C)(C)SCCNC(=O)c1ccc(Cl)c(S(=O)(=O)N2CCOCC2)c1,86.5*,3.3,-86.3,·,3.1,-7.0
Cc1ccccc1Nc1nnc(SCc2cc([N+](=O)[O-])cc3c2OCOC3)s1,-3.3,5.0,4.2,2*,2.6,-7.7
Cc1cccnc1NC(=O)C1CCN(S(=O)(=O)c2cccs2)CC1,-8.6,0.9,10.7,1,3.5,1.5
CCOC(=O)c1nn(-c2ccc(C)cc2)cc1C(=O)c1ccccc1,-11.0,7.4,10.8,1.6,-4.6,-6.7
Cc1cc(NCCOCCO)n2ncc(-c3ccc(Cl)cc3)c2n1,-0.7,-4.8,4.0,1.5,-1.3,-2.5
Cc1cccc(/C(N)=N/OC(=O)CCc2ccccc2)c1,-13.8,7.4,11.5,0.9,9.1,-3.2
CCOc1ccc(NC(=O)NCCN2C(C)CCCC2C)cc1 (stereo unspecified),-1.9,2.0,3.3,1,-4.3,-2.1
O=C(NCC1CCCO1)c1ccc(S(=O)(=O)N2CCC(c3nc4ccc(Cl)cc4[nH]3)CC2)cc1 (stereo unspecified),80.9*,6.4,-81.0,·,-7.4,-6.5
Cc1ccc2nc(-c3cccc(NC(=O)c4ccc5c(c4)OCCO5)c3)oc2c1,4.3,-5.0,-4.7,1.4,8.0,3.2
CCOc1ccc2nc(NC(=O)c3cnc(C)cn3)sc2c1,-12.5,-3.5,10.4,2.6*,-0.4,3.0
COc1ccc(-c2cc(-c3cc(OC)ccc3O)[nH]n2)cc1,-5.6,32.7,2.5,2.3*,-0.3,-38.0
CCOc1ccc2nc(SCc3ccc(C(=O)OC)o3)[nH]c2c1,·,1.8,·,2.2*,-3.7,-4.2
COc1ccccc1NC(=O)CSc1nc2ncccc2[nH]1,-15.8,-4.9,16.4,1.7,-6.2,0.9
O=C(NC(CSCc1ccccc1)C(=O)N/N=C/c1ccc(O)cc1O)c1ccc([N+](=O)[O-])cc1 (stereo unspecified),20.3,-1.8,-18.8,2.7*,-1.6,-1.0
Cc1sc(NC(=O)CN2CCOCC2)nc1-c1ccc2c(c1)CCN2S(=O)(=O)c1ccccc1,-13.9,2.1,16.1,1.8,-2.2,-5.0
COc1ccc(CCN2C(=S)NC3CC2(C)Oc2ccc([N+](=O)[O-])cc23)cc1OC (stereo unspecified),-14.0,-22.0,12.5,1,-2.1,21.2
